# Reference: PubChem BioAssay (NCATS)
# Results filed as inconclusive are left out. Activity calls are given as the source filed them. Calls follow the shape of the dose curve; as a rule, active = well fitted inhibition curve with a large enough effect; inconclusive = small, poorly fitted or top-dose-only effect; inactive = flat fitted curve, though single readings scatter.
# Target: Lysine-specific demethylase 5B (Homo sapiens) (UniProt Q9UGL1)
# Assay: Optimization screen for KDM5B Histone Demethylases FDH coupled qHTS against the LOPAC library (AID 1347166); also: 0% is about no effect
# Settings: KDM5B demethylation, FDH-coupled NADH fluorescence (FDH is formaldehyde dehydrogenase); series mostly up to 57.5 µM; activity, negative = inhibition: at the top concentration
# In short: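 KDM5BDeltaAP (200nM final) preincubated 10 min with compound, then 12.5uM H3K4Me3, 25uM a-ketoglutarate, ascorbate, Fe(II), NAD+ and FDH added; 50mM HEPES pH 7.5, 0.01% Tween-20. NADH fluorescence (340/450 nm) change over 30 min, room temperature.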
# Sequence of Lysine-specific demethylase 5B (Homo sapiens) (Q9UGL1 whole entry, looked up): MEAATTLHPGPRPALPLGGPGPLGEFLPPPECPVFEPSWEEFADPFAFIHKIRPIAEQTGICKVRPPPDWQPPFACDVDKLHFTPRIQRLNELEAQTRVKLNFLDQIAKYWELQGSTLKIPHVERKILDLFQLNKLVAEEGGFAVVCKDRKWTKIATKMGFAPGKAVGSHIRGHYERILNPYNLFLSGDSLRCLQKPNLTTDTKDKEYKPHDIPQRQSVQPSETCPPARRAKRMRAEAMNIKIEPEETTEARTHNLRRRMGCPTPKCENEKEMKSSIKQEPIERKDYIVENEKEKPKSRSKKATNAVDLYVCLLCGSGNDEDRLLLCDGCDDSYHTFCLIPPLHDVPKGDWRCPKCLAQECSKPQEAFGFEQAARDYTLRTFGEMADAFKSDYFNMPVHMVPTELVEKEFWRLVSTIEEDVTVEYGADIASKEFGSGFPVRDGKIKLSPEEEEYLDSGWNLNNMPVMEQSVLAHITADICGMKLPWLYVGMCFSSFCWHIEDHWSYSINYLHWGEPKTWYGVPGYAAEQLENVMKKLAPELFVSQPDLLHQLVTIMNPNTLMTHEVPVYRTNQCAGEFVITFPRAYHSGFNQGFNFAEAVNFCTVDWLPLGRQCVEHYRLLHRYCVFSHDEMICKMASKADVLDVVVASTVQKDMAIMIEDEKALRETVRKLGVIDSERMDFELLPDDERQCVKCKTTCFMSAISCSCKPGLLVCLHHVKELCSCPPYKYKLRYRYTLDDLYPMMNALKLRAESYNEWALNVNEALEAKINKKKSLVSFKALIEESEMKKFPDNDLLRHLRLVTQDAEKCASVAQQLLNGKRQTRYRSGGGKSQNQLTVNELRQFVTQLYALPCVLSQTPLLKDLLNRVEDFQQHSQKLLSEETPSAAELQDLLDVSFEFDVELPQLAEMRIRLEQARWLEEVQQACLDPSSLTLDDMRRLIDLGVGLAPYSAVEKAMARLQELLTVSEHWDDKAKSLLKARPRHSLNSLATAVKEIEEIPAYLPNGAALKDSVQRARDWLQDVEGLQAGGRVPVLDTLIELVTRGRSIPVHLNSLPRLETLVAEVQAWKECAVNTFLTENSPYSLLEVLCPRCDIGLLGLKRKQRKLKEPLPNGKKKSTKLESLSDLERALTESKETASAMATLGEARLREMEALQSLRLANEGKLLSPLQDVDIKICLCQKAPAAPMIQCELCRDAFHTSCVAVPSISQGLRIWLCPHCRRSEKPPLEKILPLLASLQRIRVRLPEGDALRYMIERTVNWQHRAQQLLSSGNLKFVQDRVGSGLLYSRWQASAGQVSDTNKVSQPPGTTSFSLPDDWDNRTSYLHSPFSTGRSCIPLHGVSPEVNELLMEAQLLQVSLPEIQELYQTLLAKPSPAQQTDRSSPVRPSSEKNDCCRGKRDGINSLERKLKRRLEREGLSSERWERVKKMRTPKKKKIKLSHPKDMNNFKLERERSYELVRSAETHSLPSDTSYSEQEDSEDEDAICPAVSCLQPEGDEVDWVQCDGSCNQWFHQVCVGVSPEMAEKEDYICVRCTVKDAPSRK
row,Structure (SMILES),"activity, negative = inhibition"
1,CC(C)Cc1ccc(C(C)C(=O)O)cc1 (stereo not drawn),-4.49% (inactive)
2,CN1CCN(C2=Nc3cc(Cl)ccc3Nc3ccccc32)CC1,-2.99% (inactive)
3,CCC1(c2ccccc2)C(=O)NCNC1=O,-4.32% (inactive)
4,CC(C)C(=O)Nc1ccc([N+](=O)[O-])c(C(F)(F)F)c1,-2.58% (inactive)
5,NCCc1cnc[nH]1,-9.3% (inactive)
6,CN1C(C(=O)Nc2ccccn2)=C(O)c2ccccc2S1(=O)=O,-8.12% (inactive)
7,CCCCc1oc2ccccc2c1C(=O)c1cc(I)c(OCCN(CC)CC)c(I)c1,-17.2% (inactive)
8,CS(=O)(=O)Nc1ccc([N+](=O)[O-])cc1Oc1ccccc1,-20% (inactive)
9,O=c1[nH]cc(F)c(=O)[nH]1,-9.08% (inactive)
10,O=c1c(-c2ccc(O)cc2)coc2cc(O)cc(O)c12,-4.6% (inactive)
11,Cn1c(=O)c2c(ncn2C)n(C)c1=O,-8.63% (inactive)
12,CC(COc1ccccc1)N(CCCl)Cc1ccccc1 (stereo not drawn),-2.55% (inactive)
13,Nc1c2c(nc3ccccc13)CCCC2,-7.94% (inactive)
14,CC[N+](CC)(CC)CCOc1cccc(OCC[N+](CC)(CC)CC)c1OCC[N+](CC)(CC)CC,-12.5% (inactive)
15,Cn1c(=O)c2[nH]cnc2n(C)c1=O,-8.38% (inactive)
16,Clc1ccc2nsnc2c1NC1=NCCN1,-10% (inactive)
17,CC#C[C@]1(O)CC[C@H]2[C@@H]3CCC4=CC(=O)CCC4=C3[C@@H](c3ccc(N(C)C)cc3)C[C@@]21C,-10% (inactive)
18,CCN1CCCC1CNC(=O)c1cc(S(=O)(=O)CC)c(N)cc1OC (stereo not drawn),-12.3% (inactive)
19,COc1ccc(CCN(C)CCCC(C#N)(c2ccc(OC)c(OC)c2)C(C)C)cc1OC (stereo not drawn),-6.88% (inactive)
20,OCCN1CCN(CCCN2c3ccccc3Sc3ccc(C(F)(F)F)cc32)CC1,-11.7% (inactive)
21,CN(C)CCOC(c1ccccc1)c1ccccc1,-3.33% (inactive)
22,CN1CCN(CCCN2c3ccccc3Sc3ccc(Cl)cc32)CC1,-16.6% (inactive)
23,CN(C)C(=O)C(CCN1CCC(O)(c2ccc(Cl)cc2)CC1)(c1ccccc1)c1ccccc1,-8.95% (inactive)
24,CN1CCC(=C2c3ccccc3CC(=O)c3sccc32)CC1,-26.3% (inactive)
25,COc1ccccc1N1CCN(CC(O)COc2cccc3ccccc23)CC1 (stereo not drawn),-29.4% (inactive)
26,Nc1nnc(-c2cccc(Cl)c2Cl)c(N)n1,-9.49% (inactive)
27,COc1nc(C)nc(Cl)c1NC1=NCCN1,-4.07% (inactive)
28,COc1ccccc1OCCNCC(O)COc1cccc2[nH]c3ccccc3c12 (stereo not drawn),-5.87% (inactive)
